# Results taken from PubChem BioAssay (EPA / NIEHS).
# Inconclusive results are not listed. Activity calls are given as the source filed them. How the source made its calls: active means hit-call score of the fitted dose curve at least 0.9, where 1 is the maximum; inconclusive means response in the unintended direction; inactive means score below 0.9.
# What was measured:
# [1] = target: human Peroxisome Proliferator-activated Receptor alpha (PPARa), PPARA (gene 5465) (UniProt Q07869); assay: NVS_NR_hPPARa: NovaScreen (NVS) Nuclear Receptor Binding Assay for human Peroxisome Proliferator-activated Receptor alpha (PPARa) (AID 2283359);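 further: activity means loss of TR-FRET signal versus DMSO baseline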
# Sequence of human Peroxisome Proliferator-activated Receptor alpha (PPARa), PPARA (gene 5465) (Q07869 whole entry, looked up): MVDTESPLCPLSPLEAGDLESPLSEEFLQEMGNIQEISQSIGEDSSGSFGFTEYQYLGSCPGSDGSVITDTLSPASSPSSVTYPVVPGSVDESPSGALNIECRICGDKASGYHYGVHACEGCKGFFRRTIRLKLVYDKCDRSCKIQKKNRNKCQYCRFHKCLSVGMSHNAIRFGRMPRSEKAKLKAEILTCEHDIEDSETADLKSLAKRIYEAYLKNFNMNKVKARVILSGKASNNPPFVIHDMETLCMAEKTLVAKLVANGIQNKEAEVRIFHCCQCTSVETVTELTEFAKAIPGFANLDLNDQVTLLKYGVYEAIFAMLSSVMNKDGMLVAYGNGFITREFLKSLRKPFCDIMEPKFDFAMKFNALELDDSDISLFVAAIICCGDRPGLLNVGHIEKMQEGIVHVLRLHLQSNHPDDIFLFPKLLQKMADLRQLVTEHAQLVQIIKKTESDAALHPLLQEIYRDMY
# How it was run: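 Cell-free TR-FRET binding assay with extracted PPARα protein, read 1 h after dosing. Primary screen in duplicate at 25 uM, with actives retested in concentration series. Loss of signal versus DMSO.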
# PGR (gene 5241) = PGR (gene 5241) (UniProt P06401); assay: NVS_NR_hPR: NovaScreen (NVS) Nuclear Receptor Binding Assay for human Progestron Receptor (PR) (AID 2283360);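 further: active means loss of bound radioligand signal versus DMSO baseline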
# Sequence of PGR (gene 5241) (P06401 whole entry, looked up): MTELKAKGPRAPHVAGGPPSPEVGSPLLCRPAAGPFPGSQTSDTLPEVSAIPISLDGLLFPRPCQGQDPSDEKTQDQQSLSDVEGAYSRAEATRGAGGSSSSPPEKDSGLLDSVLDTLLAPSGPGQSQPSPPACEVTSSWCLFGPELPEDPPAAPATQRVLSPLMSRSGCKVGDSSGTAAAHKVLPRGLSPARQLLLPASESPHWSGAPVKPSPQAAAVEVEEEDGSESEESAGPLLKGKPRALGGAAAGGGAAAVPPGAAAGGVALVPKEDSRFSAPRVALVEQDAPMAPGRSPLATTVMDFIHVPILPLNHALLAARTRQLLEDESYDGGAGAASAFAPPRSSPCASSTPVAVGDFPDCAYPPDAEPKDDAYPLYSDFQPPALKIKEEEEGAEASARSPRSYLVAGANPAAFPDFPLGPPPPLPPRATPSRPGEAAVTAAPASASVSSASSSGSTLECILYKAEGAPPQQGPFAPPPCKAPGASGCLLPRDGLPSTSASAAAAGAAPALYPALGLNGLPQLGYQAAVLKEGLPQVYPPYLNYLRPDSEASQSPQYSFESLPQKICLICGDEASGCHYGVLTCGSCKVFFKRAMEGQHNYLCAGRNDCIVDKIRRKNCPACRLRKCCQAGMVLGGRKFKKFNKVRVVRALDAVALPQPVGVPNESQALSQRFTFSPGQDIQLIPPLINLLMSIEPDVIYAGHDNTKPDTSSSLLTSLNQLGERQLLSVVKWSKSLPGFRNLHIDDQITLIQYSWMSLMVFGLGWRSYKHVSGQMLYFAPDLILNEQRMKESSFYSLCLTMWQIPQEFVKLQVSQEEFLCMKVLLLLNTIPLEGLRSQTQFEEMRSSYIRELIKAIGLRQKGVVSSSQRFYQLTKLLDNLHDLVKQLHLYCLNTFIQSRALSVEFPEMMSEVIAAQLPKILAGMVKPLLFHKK
# How it was run: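 Radioligand competition binding on receptor extracted from T47D cells, read by scintillation counting 18 h after dosing. Loss of signal versus DMSO; primary screen in duplicate at 25 uM, actives followed in concentration series.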
# [2] = target: Retinoic acid receptor alpha (Homo sapiens) (UniProt P10276); assay: NVS_NR_hRARa_Agonist: NovaScreen (NVS) Nuclear Receptor Binding Assay for human Retinoic Acid Alpha Receptor Agonism (RAR) (AID 2283361)
# Sequence of Retinoic acid receptor alpha (Homo sapiens) (P10276 whole entry, looked up): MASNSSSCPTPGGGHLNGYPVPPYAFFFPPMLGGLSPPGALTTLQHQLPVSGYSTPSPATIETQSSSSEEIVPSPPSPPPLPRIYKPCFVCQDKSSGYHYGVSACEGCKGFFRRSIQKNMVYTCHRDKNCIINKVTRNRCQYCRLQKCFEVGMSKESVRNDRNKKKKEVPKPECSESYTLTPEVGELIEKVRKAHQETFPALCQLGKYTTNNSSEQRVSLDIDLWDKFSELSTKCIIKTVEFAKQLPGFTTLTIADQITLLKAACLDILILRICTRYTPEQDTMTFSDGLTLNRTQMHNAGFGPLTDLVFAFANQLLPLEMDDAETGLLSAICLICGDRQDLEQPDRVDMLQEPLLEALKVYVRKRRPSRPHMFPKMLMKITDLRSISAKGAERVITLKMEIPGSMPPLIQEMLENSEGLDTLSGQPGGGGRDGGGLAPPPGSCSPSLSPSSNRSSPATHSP
# How it was run: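 Cell-free TR-FRET binding readout with extracted receptor protein, read 2 hours after dosing; gain-of-signal fitted relative to DMSO. Screened in duplicate at 25 uM, actives then run in concentration-response.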
smiles,measurement,setting,value
CN(C)[C@@H]1C(=O)C(C(N)=O)=C(O)[C@@]2(O)C(=O)C3=C(O)c4c(O)cccc4[C@@](C)(O)[C@H]3[C@H](O)[C@@H]12,AC50,[1],14.1 µM (active)
CCCCN(CC)c1c([N+](=O)[O-])cc(C(F)(F)F)cc1[N+](=O)[O-],outcome,PGR (gene 5241),inactive
CNC(=O)ON=C(C)SC,outcome,PGR (gene 5241),inactive
O=[N+]([O-])c1cc(C(F)(F)F)c(Cl)c([N+](=O)[O-])c1Nc1ncc(C(F)(F)F)cc1Cl,outcome,[2],inactive
CCOC(=O)COc1cc(-c2nn(C)c(OC(F)F)c2Cl)c(F)cc1Cl,outcome,[2],inactive
